Measured values as given in the supplement of paper PMC8728848.
The sample as a whole holds a higher share of the strongest signals than the screen did.

What was measured:
Experiment in all cases: glycan array binding signal (z-score within array); higher = stronger binding
Conditions in all cases: glycan notation: IUPAC condensed, linker removed
[1] = target: GlcNAc(b1-2)Man(a1-3)[GlcNAc(b1-2)Man(a1-6)]Man(b1-4)GlcNAc(b1-4)[Fuc(a1-6)]GlcNAc
How it was run: (§1)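 The binding signal is a Z-score computed within each array. Data were drawn from 3228 arrays in the Consortium for Functional Glycomics database, restricted to those with a known protein sequence. Scores were averaged over arrays of the same protein sequence at different concentrations or buffers, and over linkers, and negative values can be taken as non-binding.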

[2] = target: GlcNAc(b1-3)Gal(b1-4)GlcNAc(b1-2)Man(a1-3)[GlcNAc(b1-3)Gal(b1-4)GlcNAc(b1-2)Man(a1-6)]Man(b1-4)GlcNAc(b1-4)GlcNAc
How it was run: as §1

[3] = target: GlcNAc(b1-3)Gal(b1-4)GlcNAc(b1-3)Gal(b1-4)GlcNAc(b1-2)Man(a1-3)[GlcNAc(b1-3)Gal(b1-4)GlcNAc(b1-3)Gal(b1-4)GlcNAc(b1-2)Man(a1-6)]Man(b1-4)GlcNAc(b1-4)GlcNAc
How it was run: as §1

[4] = target: GlcNAc(b1-3)Gal(b1-4)GlcNAc(b1-3)Gal(b1-4)GlcNAc(b1-2)Man(a1-3)[GlcNAc(b1-3)Gal(b1-4)GlcNAc(b1-3)Gal(b1-4)GlcNAc(b1-2)Man(a1-6)]Man(b1-4)GlcNAc(b1-4)[Fuc(a1-6)]GlcNAc
How it was run: as §1

[5] = target: GlcNAc(b1-3)Gal(b1-4)GlcNAc(b1-3)Gal(b1-4)GlcNAc(b1-2)[GlcNAc(b1-3)Gal(b1-4)GlcNAc(b1-3)Gal(b1-4)GlcNAc(b1-6)]Man(a1-6)[GlcNAc(b1-3)Gal(b1-4)GlcNAc(b1-3)Gal(b1-4)GlcNAc(b1-2)Man(a1-3)]Man(b1-4)GlcNAc(b1-4)[Fuc(a1-6)]GlcNAc
How it was run: as §1

[6] = target: Man(a1-2)Man(a1-6)[Man(a1-3)]Man(a1-6)[Man(a1-2)Man(a1-2)Man(a1-3)]Man
How it was run: as §1

[7] = target: Neu5Ac(a2-3)Gal(b1-3)GalNAc(b1-4)[Neu5Ac(a2-8)Neu5Ac(a2-3)]Gal(b1-4)Glc
How it was run: as §1

[8] = target: Neu5Ac(a2-3)Gal(b1-3)GlcNAc6S
How it was run: as §1

[9] = target: Neu5Ac(a2-3)Gal(b1-3)]Neu5Ac(a2-3)Gal(b1-4)]GlcNAc
How it was run: as §1

[10] = target: Neu5Ac(a2-3)Gal(b1-4)GlcNAc(b1-6)[Gal(b1-3)]GalNAc
How it was run: as §1

[11] = target: Neu5Ac(a2-6)GalNAc(b1-4)GlcNAc
How it was run: as §1

[12] = target: Neu5Ac(b2-6)Gal(b1-4)GlcNAc
How it was run: as §1

Neu5Ac(b2-6)GalNAc = target: Neu5Ac(b2-6)GalNAc
How it was run: as §1

[13] = target: Neu5Gc(a2-3)Gal(b1-4)GlcNAc(b1-3)Gal(b1-4)GlcNAc(b1-2)Man(a1-3)[Neu5Gc(a2-3)Gal(b1-4)GlcNAc(b1-3)Gal(b1-4)GlcNAc(b1-2)Man(a1-6)]Man(b1-4)GlcNAc(b1-4)GlcNAc
How it was run: as §1

[14] = target: Neu5Gc(a2-8)Neu5Gc(a2-3)Gal(b1-4)GlcNAc
How it was run: as §1

B1: InvD YPIII (Yersinia pseudotuberculosis), B1JSC0 (protein)
chain: MIKYFSFFKKPEPIVGILPNRQSHHILPTHIRRVAWGTLLLQLFIPLSVSFSPAIAAMKASKADTMVSYSSTEPYVLGSGETVAMVAKKYGITVDELKKINIYRTFSRPFTALTTGDEIDIPRKASPFSVDNNKDNRLSVENTLAGHAVAGATALSNGDVAKSGERMVRSAASNEFNNSAQQWLSQFGTARVQLNINDDFHLDGSAADVLIPLYDNEKSILFTQLGARNKDSRNTVNMGAGVRTFQGNWMYGANTFFDNDLTGKNRRIGVGAEAWTDYLKLSANNYFGITDWHQSRDFIDYNERPANGYDLRAEAYLPSYPQLGGKAMYEKYRGDDVALFGKDNRQKNPHAITAGVNYTPIPLVTIGAEHRAGKGGQNDSNINFQLNYRLGETWQSHIDPSAVAASRTLAGSRYDLVERNNHIVLDYQKQNLVRLSLPDSLAGDPFSQLSVTAQVTATHGLERIDWQSAELMAAGGVLKQTSKNGLEITLPEYQMNRTGGNSYILNAIAYDTQGNASSQASMLITVNAQKINIANSTLVAVPINIEANNSDTSVVTLTLKDDNNIPVTGQDVTFLSPLGTLSAMTDSGNGVYTATLTAGTVSGTTAVSSNINGSALDMTPATVTLNGNSGELSITHSMLVAAPVNIEANGSDTSVVTLTLRDSNNNPVTGQTVTFAGTLGTLGAVTEGSSGVYTATLTAGIMVGTSSITASVNSTALGVTPATVTLNGDSGNLSTTNSTLVAAPVNIEANSSDTSVVTLTLRDNNNNPVTGQTVVFTSTLGTLGNVTEQASGVYTATLTAGTVSGVASLSVSVGGNALGVTPATVTLNGDSGNLSTTNSTLVAAPVNIEANSSDTSVVTLTLRDNNNNPVTGQTVNFAGTLGTLGTVSEGSSGVYTTTLTAGTVAGVASLSVNVGGNALGVTPATVTLNGNSGNLSATNSTLVAAPVNIEANSSDTSVVTLTLRDNNNNPVTGQTVAFTSTLGTLGNVTEQASGVYTATLTAGTVSGVASLSVSVNSNALGVTPATVTLNGDSGNLSTTNSTLVAAPVNIEANSSDTSVVTLTLRDNNNNPVTGQTVAFTSTLGTLGNVTEQASGLYTATLTAGTVSGVASLSVNVGGNALGVTPATVTLNGDSGNLSATNSTLVAAPVNIEANSSDTSVVTLTLRDNNNNPVTGQTVAFTSTLGTLGNVTEQASGLYTATLTAGTVSGVASLSVNVGGTALGVTPATVTLNGDSGNLSTTNSTLVAAPVNIEANSSDTSVVTLTLRDNNNNPVTGQTVAFTSTLGTLGNVTEQASGLYTATLTAGTVSGVASLSVSVNSTALGVTPATVTLNGDSGNLSTTNSTLVAAPVNIEANSSDTSVVTLTLRDNNNNPVTGQTVAFTSTLGTLGNVTEQASGVYTATLTAGTVAGVASLSVNVGGNALGVTPATVTLNGDSGNLSTTNSTLVAAPVNIEANSSDTSVVTLTLRDNNNNPVTGQTVAFTSTLGTLGNVTEQASGVYTATLTAGTVSGVASLSVSVGSSALGVTPATVTLNGDSGNLSTTNSTLVAAPVNIEANNSDTSVVTLTLRDNNNNPVTGQTVAFTSTLGTLGNVTEQASGVYTATLTAGTVSGVASLSVSVNSNALGVTPATVTLNGDSGNLSTTNSTLVAAPVNIEANSSDTSVVTLTLRDNNNNPVTGQTVVFTSTLGTLGNVTEQASGLYTATLTAGTVSGVASLSVSVGGNALGVTGNITLAPGALDAARSILAVNKPSINADDRIGSTITFTAQDAQGNAITGLDIAFMTDLENSQIMTLVDHNDGTYTANINGTQTGIANIAVQSSGATIAGLAATMVTITPGAWNTTQATPVMTVALPITTCQSSSGVYKRYYIGIVTHELYDNYGNEISGILTYNLGAGRYTTVTSQNSSVSGSNGLTRRSNSPVSHFILTSDAYTSQAACYAERIANVNVTITVTAITDDFKTSAVNKVFILGTGSN
In the case of B1, the “glycan array binding signal (z-score)” value [1] is reported as 0.422, the “glycan array binding signal (z-score)” value [2] is reported as -0.006 and the “glycan array binding signal (z-score)” value [3] is reported as 5.11. For the same binder, the “glycan array binding signal (z-score)” value [4] was 2.68, the “glycan array binding signal (z-score)” value [5] was 4.27 and the “glycan array binding signal (z-score)” value [6] was -0.216. The “glycan array binding signal (z-score)” value [7] was -0.165, the “glycan array binding signal (z-score)” value [8] was -0.22 and the “glycan array binding signal (z-score)” value [9] was 0.034. For the same binder, the “glycan array binding signal (z-score)” value [10] was 0.162, the “glycan array binding signal (z-score)” value [11] was -0.312 and the “glycan array binding signal (z-score)” value [12] was -0.095. The “glycan array binding signal (z-score)” value (Neu5Ac(b2-6)GalNAc) was 0.163, the “glycan array binding signal (z-score)” value [13] was 0.122 and the “glycan array binding signal (z-score)” value [14] was -0.373.
